# Measurements taken from publication PMC7862700, “An all-to-all approach to the identification of sequence-specific readers for epigenetic DNA modifications on cytosine”.
# How the values were obtained:
# Assay in all cases: DAPPL (digital affinity profiling via proximity ligation, sequencing); 10 mM Tris-HCl pH 7.5, 50 mM NaCl, 1 mM DTT, 4% glycerol, room temperature, 30 min; GST-TFs on glutathione beads, 16-mer random dsDNA library, 0.1% formaldehyde crosslink after washing; high values mean tight binding
# FLI1 = target: T1, FLI1 (Homo sapiens, UniProt Q01543 1-452); conditions: protein: recombinant; tags: N-terminal GST; dsDNA, one strand shown
# T1 sequence: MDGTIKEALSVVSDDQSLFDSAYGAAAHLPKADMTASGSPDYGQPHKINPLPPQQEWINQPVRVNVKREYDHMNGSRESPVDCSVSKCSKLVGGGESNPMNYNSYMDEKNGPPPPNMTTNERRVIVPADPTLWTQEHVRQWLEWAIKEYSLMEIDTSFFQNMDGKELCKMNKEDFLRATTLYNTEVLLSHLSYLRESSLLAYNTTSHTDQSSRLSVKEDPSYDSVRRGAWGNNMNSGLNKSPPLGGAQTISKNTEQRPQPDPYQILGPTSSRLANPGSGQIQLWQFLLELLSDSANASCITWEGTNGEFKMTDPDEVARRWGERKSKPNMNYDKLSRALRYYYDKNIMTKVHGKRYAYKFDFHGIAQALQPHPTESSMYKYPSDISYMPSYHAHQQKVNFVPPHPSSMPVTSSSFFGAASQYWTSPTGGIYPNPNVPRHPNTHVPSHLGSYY
# In short: (§1)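 The binding signal reported is, for every hexamer, its read frequency for a factor over its read frequency for the tag-only sample. Reads came from pools of yeast-expressed, GST-fused human transcription factors on glutathione beads, barcoded with DNA and mixed with that sample, which were incubated with 200 nmole of a random double-stranded 16-mer DNA library in Tris/NaCl/DTT/glycerol buffer at room temperature for 30 min. After washing, the pools were crosslinked with 0.1% formaldehyde, proximity-ligated with BsaI/T4 ligase for 1 h at 37 °C, PCR-amplified and sequenced on an Illumina NextSeq500.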
# ELK1 = target: T2, ELK1 (Homo sapiens, UniProt P19419 1-428); conditions: protein: recombinant; tags: N-terminal GST; dsDNA, one strand shown
# T2 sequence: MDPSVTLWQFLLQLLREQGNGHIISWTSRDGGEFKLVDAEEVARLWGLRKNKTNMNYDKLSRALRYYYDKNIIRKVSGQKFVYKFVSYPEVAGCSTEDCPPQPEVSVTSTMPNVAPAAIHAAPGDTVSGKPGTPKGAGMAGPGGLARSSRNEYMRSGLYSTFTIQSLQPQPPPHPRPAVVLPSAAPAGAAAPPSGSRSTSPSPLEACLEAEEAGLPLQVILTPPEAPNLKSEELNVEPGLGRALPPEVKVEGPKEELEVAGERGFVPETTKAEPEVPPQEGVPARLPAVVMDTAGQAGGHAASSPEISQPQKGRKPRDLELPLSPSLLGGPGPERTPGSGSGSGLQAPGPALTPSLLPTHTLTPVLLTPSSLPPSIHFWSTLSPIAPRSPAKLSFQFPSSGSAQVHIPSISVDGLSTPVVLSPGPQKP
# In short: as §1
# GABPA = target: T3, GABPA (Homo sapiens, UniProt Q06546 1-454); conditions: protein: recombinant; tags: N-terminal GST; dsDNA, one strand shown
# T3 sequence: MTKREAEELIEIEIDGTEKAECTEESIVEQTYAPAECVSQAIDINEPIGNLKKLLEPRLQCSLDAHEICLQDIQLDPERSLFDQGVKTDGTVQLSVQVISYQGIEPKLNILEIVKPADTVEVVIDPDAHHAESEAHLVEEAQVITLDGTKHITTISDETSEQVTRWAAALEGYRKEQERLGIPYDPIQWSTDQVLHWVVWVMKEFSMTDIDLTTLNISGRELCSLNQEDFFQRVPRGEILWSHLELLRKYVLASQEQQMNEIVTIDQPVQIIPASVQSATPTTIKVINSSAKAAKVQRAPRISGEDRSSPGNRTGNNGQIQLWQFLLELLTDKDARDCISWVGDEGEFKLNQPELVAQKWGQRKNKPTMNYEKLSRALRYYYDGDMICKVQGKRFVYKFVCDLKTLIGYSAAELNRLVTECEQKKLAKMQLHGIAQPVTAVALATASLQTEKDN
# In short: as §1
# ERG = target: T4, ERG (Homo sapiens, UniProt P11308 1-479); conditions: protein: recombinant; tags: N-terminal GST; dsDNA, one strand shown
# T4 sequence: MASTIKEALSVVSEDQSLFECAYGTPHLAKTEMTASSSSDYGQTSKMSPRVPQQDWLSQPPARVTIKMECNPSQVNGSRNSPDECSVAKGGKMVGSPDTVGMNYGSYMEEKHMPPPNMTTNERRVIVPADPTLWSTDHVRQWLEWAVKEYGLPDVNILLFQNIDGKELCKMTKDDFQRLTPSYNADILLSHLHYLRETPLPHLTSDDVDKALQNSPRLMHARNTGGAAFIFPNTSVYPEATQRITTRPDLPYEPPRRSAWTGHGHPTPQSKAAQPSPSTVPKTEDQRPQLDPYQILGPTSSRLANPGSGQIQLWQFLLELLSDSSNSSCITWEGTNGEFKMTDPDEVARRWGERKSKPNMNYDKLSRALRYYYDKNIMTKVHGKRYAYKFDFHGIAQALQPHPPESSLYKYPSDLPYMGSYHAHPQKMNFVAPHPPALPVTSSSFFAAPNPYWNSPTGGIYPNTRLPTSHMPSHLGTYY
# In short: as §1
# ELF1 = ELF1 (Homo sapiens, UniProt P32519 1-619); conditions: protein: recombinant; tags: N-terminal GST; dsDNA, one strand shown
# Sequence of ELF1 (P32519 whole entry): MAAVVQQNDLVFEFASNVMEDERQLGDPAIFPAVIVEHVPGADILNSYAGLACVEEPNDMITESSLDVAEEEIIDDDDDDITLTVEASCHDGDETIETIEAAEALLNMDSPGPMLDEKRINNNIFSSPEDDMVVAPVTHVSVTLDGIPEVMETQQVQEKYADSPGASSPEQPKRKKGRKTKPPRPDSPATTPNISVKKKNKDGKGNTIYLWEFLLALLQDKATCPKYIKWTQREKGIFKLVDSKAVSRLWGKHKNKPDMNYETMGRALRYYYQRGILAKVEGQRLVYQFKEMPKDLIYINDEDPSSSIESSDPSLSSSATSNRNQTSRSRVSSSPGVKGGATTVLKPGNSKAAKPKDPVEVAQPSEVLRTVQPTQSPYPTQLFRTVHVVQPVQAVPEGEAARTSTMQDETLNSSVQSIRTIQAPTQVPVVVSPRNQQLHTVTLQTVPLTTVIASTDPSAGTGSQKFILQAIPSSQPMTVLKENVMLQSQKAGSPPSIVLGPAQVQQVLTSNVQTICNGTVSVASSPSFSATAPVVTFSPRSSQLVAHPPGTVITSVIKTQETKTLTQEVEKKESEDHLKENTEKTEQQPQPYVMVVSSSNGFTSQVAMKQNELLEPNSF
# In short: as §1
# SPI1 = SPI1 (Homo sapiens, UniProt P17947 1-270); conditions: protein: recombinant; tags: N-terminal GST; dsDNA, one strand shown
# In short: as §1
# SPIB = SPIB (Homo sapiens, UniProt Q01892 1-262); conditions: protein: recombinant; tags: N-terminal GST; dsDNA, one strand shown
# Sequence of SPIB (Q01892 whole entry): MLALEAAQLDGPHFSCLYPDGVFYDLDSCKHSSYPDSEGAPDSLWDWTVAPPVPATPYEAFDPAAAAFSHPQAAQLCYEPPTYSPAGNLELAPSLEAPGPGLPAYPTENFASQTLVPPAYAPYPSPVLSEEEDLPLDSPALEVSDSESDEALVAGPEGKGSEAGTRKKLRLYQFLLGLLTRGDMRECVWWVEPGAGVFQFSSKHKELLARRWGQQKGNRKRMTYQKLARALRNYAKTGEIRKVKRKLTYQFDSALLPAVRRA
# In short: as §1
# ELK3 = target: T5, ELK3 (Homo sapiens, UniProt P41970 1-407); conditions: protein: recombinant; tags: N-terminal GST; dsDNA, one strand shown
# T5 sequence: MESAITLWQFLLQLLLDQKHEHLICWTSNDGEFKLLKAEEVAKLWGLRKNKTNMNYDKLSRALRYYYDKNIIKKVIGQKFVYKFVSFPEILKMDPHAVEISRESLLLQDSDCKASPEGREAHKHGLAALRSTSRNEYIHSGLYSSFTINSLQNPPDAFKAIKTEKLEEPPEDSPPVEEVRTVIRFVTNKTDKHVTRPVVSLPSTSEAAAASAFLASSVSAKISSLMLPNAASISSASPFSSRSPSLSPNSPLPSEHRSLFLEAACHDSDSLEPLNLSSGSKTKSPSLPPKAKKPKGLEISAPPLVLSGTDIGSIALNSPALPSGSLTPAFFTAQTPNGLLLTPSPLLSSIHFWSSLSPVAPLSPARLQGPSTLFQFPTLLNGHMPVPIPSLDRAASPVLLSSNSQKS
# In short: as §1
# FEV = target: T6, FEV (Homo sapiens, UniProt Q99581 1-238); conditions: protein: recombinant; tags: N-terminal GST; dsDNA, one strand shown
# T6 sequence: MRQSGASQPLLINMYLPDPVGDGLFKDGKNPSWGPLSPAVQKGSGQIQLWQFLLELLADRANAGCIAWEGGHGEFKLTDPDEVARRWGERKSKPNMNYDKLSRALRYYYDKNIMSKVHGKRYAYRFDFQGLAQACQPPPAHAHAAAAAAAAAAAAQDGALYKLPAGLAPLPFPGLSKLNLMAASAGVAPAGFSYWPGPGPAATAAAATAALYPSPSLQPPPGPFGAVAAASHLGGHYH
# In short: as §1
# ETV5 = ETV5 (Homo sapiens, UniProt P41161 1-510); conditions: protein: recombinant; tags: N-terminal GST; dsDNA, one strand shown
# Sequence of ETV5 (P41161 whole entry): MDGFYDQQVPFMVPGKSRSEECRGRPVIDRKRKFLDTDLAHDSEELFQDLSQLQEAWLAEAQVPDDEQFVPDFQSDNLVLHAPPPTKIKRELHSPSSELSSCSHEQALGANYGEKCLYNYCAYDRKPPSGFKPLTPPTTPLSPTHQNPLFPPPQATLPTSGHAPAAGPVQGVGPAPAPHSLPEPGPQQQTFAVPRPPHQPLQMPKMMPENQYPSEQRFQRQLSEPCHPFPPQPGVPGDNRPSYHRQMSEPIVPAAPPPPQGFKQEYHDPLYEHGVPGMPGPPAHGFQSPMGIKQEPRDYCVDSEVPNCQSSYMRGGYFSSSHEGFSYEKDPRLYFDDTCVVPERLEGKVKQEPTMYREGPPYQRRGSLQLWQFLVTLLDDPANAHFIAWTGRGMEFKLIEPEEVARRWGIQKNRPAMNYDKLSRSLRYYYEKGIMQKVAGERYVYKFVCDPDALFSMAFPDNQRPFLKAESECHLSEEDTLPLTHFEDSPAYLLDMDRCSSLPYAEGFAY
# In short: as §1
# HSF1 = HSF1 (Homo sapiens, UniProt Q00613 1-529); conditions: protein: recombinant; tags: N-terminal GST; chain copies: 3; dsDNA, one strand shown
# Sequence of HSF1 (Q00613 whole entry): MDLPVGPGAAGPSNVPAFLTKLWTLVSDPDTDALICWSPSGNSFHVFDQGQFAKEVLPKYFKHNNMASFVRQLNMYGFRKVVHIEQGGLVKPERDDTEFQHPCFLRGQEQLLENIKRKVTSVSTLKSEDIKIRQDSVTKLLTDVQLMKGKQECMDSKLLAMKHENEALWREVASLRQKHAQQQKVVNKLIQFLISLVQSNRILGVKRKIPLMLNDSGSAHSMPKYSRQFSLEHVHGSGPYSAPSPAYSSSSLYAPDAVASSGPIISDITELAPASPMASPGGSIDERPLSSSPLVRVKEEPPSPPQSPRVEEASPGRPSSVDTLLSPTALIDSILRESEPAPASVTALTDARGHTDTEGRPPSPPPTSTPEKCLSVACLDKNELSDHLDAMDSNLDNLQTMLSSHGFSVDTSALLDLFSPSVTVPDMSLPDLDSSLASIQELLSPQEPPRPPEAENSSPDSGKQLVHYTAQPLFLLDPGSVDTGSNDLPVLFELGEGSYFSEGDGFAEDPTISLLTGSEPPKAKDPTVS
# In short: as §1
# SPIC = target: T7, SPIC (Homo sapiens, UniProt Q8N5J4 1-248); conditions: protein: recombinant; tags: N-terminal GST; dsDNA, one strand shown
# T7 sequence: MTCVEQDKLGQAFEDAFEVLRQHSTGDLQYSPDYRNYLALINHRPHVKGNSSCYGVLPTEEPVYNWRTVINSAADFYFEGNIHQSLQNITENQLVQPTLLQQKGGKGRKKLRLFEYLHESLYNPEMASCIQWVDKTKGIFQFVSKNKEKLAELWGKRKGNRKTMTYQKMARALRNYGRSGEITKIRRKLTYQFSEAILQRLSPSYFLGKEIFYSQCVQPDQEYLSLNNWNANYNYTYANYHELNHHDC
# In short: as §1
# ELF4 = ELF4 (Homo sapiens, UniProt Q99607 1-663); conditions: protein: recombinant; tags: N-terminal GST; dsDNA, one strand shown
# Sequence of ELF4 (Q99607 whole entry): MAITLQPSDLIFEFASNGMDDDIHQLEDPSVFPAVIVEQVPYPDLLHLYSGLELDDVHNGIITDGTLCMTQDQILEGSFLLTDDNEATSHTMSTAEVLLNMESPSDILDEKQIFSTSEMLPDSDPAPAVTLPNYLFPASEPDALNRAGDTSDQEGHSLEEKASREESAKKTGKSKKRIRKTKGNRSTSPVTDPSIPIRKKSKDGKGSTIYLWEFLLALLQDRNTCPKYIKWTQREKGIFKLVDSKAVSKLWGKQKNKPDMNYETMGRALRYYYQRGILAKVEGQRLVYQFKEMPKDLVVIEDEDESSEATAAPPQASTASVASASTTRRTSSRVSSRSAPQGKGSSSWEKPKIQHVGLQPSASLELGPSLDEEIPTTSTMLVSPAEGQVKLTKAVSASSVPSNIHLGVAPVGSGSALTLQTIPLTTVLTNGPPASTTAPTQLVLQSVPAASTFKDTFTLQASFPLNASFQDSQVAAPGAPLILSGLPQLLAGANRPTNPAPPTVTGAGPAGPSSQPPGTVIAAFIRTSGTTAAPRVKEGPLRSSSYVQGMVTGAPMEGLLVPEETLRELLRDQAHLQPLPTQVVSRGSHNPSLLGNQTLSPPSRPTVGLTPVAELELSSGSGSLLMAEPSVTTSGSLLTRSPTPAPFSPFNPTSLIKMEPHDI
# In short: as §1
# ELK4 = target: T8, ELK4 (Homo sapiens, UniProt P28324-2 1-405); conditions: protein: recombinant; tags: N-terminal GST; dsDNA, one strand shown
# T8 sequence: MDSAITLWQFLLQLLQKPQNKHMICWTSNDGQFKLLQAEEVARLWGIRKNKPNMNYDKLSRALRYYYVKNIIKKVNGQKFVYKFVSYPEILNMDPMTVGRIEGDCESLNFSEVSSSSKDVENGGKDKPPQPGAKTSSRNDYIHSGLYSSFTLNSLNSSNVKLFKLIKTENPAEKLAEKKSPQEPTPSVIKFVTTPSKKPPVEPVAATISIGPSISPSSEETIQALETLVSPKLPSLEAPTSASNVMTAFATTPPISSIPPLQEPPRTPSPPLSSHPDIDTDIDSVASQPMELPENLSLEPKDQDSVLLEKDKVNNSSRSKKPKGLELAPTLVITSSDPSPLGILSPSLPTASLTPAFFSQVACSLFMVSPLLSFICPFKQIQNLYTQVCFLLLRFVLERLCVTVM
# In short: as §1
# ELF3 = target: T9, ELF3 (Homo sapiens, UniProt P78545 1-371); conditions: protein: recombinant; tags: N-terminal GST; dsDNA, one strand shown
# T9 sequence: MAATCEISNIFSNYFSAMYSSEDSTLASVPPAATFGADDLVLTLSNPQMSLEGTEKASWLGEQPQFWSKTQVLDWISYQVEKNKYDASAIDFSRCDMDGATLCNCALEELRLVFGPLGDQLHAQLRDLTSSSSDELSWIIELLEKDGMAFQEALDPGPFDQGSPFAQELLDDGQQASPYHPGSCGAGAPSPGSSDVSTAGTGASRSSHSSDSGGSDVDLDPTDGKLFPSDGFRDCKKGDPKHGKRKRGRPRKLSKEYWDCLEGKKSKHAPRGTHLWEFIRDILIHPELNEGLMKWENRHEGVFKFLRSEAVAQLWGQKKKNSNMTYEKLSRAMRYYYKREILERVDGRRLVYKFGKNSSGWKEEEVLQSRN
# In short: as §1
# CRX = CRX (Homo sapiens, UniProt O43186 1-299); conditions: protein: recombinant; tags: N-terminal GST; dsDNA, one strand shown
# Sequence of CRX (O43186 whole entry): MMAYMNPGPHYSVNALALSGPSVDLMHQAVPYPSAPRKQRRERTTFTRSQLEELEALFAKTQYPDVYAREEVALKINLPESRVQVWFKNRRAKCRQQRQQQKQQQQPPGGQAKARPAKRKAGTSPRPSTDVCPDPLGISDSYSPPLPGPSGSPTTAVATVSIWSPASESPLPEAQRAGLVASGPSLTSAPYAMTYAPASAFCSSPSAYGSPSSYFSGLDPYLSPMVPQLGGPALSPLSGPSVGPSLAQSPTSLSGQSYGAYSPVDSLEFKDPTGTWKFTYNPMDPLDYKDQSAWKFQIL
# In short: as §1
# ETV1 = ETV1 (Homo sapiens, UniProt P50549 1-477); conditions: protein: recombinant; tags: N-terminal GST; dsDNA, one strand shown
# Sequence of ETV1 (P50549 whole entry): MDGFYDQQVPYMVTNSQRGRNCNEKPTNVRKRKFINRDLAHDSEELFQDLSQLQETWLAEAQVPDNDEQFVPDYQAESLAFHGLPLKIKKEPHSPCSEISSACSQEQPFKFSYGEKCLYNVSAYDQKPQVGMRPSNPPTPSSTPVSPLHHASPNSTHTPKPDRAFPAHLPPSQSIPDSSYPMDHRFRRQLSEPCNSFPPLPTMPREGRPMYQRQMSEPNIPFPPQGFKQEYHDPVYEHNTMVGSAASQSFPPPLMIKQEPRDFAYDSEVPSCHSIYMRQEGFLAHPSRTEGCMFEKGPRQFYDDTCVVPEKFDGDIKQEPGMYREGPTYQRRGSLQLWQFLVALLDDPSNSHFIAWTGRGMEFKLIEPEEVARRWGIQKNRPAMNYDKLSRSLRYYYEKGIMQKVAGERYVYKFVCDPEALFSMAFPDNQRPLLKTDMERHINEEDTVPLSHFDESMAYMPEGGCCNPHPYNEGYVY
# In short: as §1
sequence,measurement,setting,value
CGATCA,binding signal,FLI1,"1.15 fold enrichment (6-mer frequency, TF over GST control)"
same,binding signal,ELK1,"1.13 fold enrichment (6-mer frequency, TF over GST control)"
same,binding signal,GABPA,"1.15 fold enrichment (6-mer frequency, TF over GST control)"
same,binding signal,ERG,"1.07 fold enrichment (6-mer frequency, TF over GST control)"
same,binding signal,ELF1,"1.2 fold enrichment (6-mer frequency, TF over GST control)"
same,binding signal,SPI1,"1.02 fold enrichment (6-mer frequency, TF over GST control)"
same,binding signal,SPIB,"1.06 fold enrichment (6-mer frequency, TF over GST control)"
same,binding signal,ELK3,"1.23 fold enrichment (6-mer frequency, TF over GST control)"
same,binding signal,FEV,"1.04 fold enrichment (6-mer frequency, TF over GST control)"
same,binding signal,ETV5,"1.03 fold enrichment (6-mer frequency, TF over GST control)"
same,binding signal,HSF1,"1.22 fold enrichment (6-mer frequency, TF over GST control)"
same,binding signal,SPIC,"1.06 fold enrichment (6-mer frequency, TF over GST control)"
same,binding signal,ELF4,"1.06 fold enrichment (6-mer frequency, TF over GST control)"
same,binding signal,ELK4,"1.07 fold enrichment (6-mer frequency, TF over GST control)"
same,binding signal,ELF3,"1.07 fold enrichment (6-mer frequency, TF over GST control)"
same,binding signal,CRX,"1.16 fold enrichment (6-mer frequency, TF over GST control)"
same,binding signal,ETV1,"1.04 fold enrichment (6-mer frequency, TF over GST control)"
